Data as given in PubChem BioAssay (NCATS).
Results filed as inconclusive are left out. Active and inactive are the calls of the source. Unless noted, calls come from the whole dose curve; as a rule, active = well fitted curve in the direction sought with a large enough effect; inconclusive = small, poorly fitted or top-dose-only effect, or another doubt; inactive = no such curve, though single readings can be large; an effect the other way counts as inactive or inconclusive.

Experiments:
[1] = Cell Viability - MRC5 (AID 434; calls by dose curve;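 note: potency is the fitted concentration of half-maximal effect; cells exposed to compound for 40 hours at 37 °C; potency reflects cytotoxicity seen as loss of intracellular ATP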); settings: MRC5 lung fibroblast viability, qHTS
In short: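 AC50 values come from Hill-equation fits of intracellular ATP loss, measured by CellTiter-Glo luminescence. Normal lung fibroblasts (MRC5) had 40 hr compound treatment at 37 C, normalized between DMSO and 100 uM tamoxifen.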

[2] = Cellular Toxicity (caspase-3) HepG2 (AID 654); settings: HepG2 caspase-3 activation, luminescence; series mostly up to 92.2 µM;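 note: cells exposed to compound for 16 hours before reading; 0% = DMSO alone and 100% = caspase signal from 100 µM tamoxifen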
In short: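 Luminescent Caspase-Glo 3/7 readout after 16 hr compound exposure of human hepatocellular carcinoma HepG2 cells at 37 °C; qHTS concentration-response, normalized DMSO = 0%, 100 uM tamoxifen = 100%; AC50 by standard Hill equation.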

[3] = Cellular Toxicity (caspase-3) HUV-EC-C (AID 656); settings: HUV-EC-C cells, caspase-3 activation (apoptosis); series mostly up to 92.2 µM
In short: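 HUV-EC-C endothelial cells, 1000/well, were pre-incubated 5 hr at 37°C, then exposed to compounds for 16 hr at 37°C. Caspase-Glo 3/7 luminescence was read after 20 min at room temperature. AC50 came from Hill fits, normalized to DMSO and 100 uM tamoxifen.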

[4] = Cellular Toxicity (caspase-3) SHSY5Y (AID 657); settings: SH-SY5Y caspase-3 activation; series mostly up to 91.7 µM
In short: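 SH-SY5Y human neuroblastoma cells (1500/well) were treated with compounds for 16 h at 37 °C, then Caspase-Glo 3/7 luminescence was read after 1 h at room temperature. Data normalized to DMSO and 10 uM staurosporine; AC50 from Hill fits.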

[5] = Cellular Toxicity (caspase-3) BJ (AID 658); settings: BJ fibroblasts, luminescence; Potency: caspase-3 activation; series mostly up to 91.7 µM
In short: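 Caspase-Glo 3/7 luminescence, read 1 hr after reagent at room temperature, in normal BJ fibroblasts exposed 16 hours at 37 °C. AC50 values from Hill-equation concentration-response, scaled between DMSO basal and 10 uM staurosporine as 100%.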

[6] = Cellular Toxicity (caspase-3) MRC-5 (AID 659); settings: MRC-5 cells, luminescence, normalized: DMSO 0%, 10 µM staurosporine 100%; series mostly up to 91.7 µM
In short: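 Luminescent Caspase-Glo 3/7 read-out (1 h, room temperature) after a 16 h, 37 °C compound exposure of MRC-5 lung fibroblasts at 1500 cells/well. Concentration-response AC50 from Hill equation; 0% DMSO, 100% 10 uM staurosporine.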

[7] = Cellular Toxicity (caspase-3) Mesangial (AID 660); settings: mesangial cells, normalized: DMSO 0%, 100 µM tamoxifen 100%; series mostly up to 91.7 µM;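 note: combined caspase 3 and 7 activity read by Caspase-Glo luminescence; cells exposed to compound for 16 h before the caspase read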
In short: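 Luminescent Caspase-Glo 3/7 readout (aminoluciferin substrate cleavage, 20 min RT) after 16 h compound exposure at 37 °C of normal human mesangial cells. Signal increase normalized between DMSO basal and 100 uM tamoxifen; Hill-equation AC50.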

[8] = Cellular Toxicity (caspase-3) SK-N-SH (AID 661); settings: SK-N-SH caspase-3 activation, qHTS, DMSO as zero, staurosporine as full; series mostly up to 91.7 µM
In short: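 Luminescent Caspase-Glo 3/7 read-out after 16 hr compound exposure of SK-N-SH neuroblastoma cells at 37 °C. Signal increase normalized to DMSO (basal) and 10 uM staurosporine (100%); AC50 from Hill equation fits of qHTS concentration-response data.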

[9] = Cellular Toxicity (caspase-3) H-4-II-E (AID 663); settings: H-4-II-E rat hepatoma; Potency: caspase-3 activation; series mostly up to 92.2 µM;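 note: cells exposed to compound for 16 hr before readout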
In short: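 Caspase 3/7 activation measured by luminescent aminoluciferin substrate cleavage after 16 hr compound treatment of H-4-II-E cells in complete medium. Increase normalized between DMSO (basal) and 100 uM tamoxifen (100%); Hill-equation AC50 from concentration-response.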

[10] = Cellular Toxicity (caspase-3) Hek293 (AID 664); settings: HEK293 caspase-3 activation, DMSO = 0%, 100 µM tamoxifen = 100%; at 92.2 µM (top of the series);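 note: cells exposed to compound for 16 h at 37 °C before readout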
In short: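 Luminescent Caspase-Glo 3/7 readout (aminoluciferin release) in HEK293 cells after 16 h compound treatment, 37 °C. Normalization: DMSO = basal, 100 uM tamoxifen = 100% stimulation. Concentration-response fitted with standard Hill equation for AC50.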

[11] = Cellular Toxicity (caspase-3) N2a (AID 665); settings: N2a cells, luminescence, normalized: DMSO 0%, 10 µM staurosporine 100%; series mostly up to 92.2 µM;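 note: compound exposure lasted 16 h at 37 °C before readout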
In short: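 Luminescent Caspase-Glo 3/7 readout in N2a mouse neuroblastoma cells after 16 h compound exposure at 37 °C. Signal scaled to DMSO (basal) and 10 uM staurosporine (100%). Concentration-response fitted with Hill equation for AC50.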

[12] = Cellular Toxicity (caspase-3) Renal Proximal Tubule (AID 667); settings: renal proximal tubule cells, primary cells freshly taken from rat; Potency: caspase-3 activation; series mostly up to 91.7 µM;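 note: cells exposed to compound for 16 hours at 37 °C before detection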
In short: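 Primary rat proximal tubule cells, 1000/well, 5 h plating at 37 °C, then compound 16 h at 37 °C. Caspase-Glo 3/7 reagent, 1 h RT, luminescence. Normalized to DMSO (basal) and 10 uM staurosporine (100%); Hill-fit AC50.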

[13] = MultiTox-Fluor Cytotoxicity Assay - LYMP1-001 - Dead Cells (AID 946); settings: LYMP1-001 lymphoblastoid cells, dead-cell protease fluorescence; series mostly up to 92.2 µM
In short: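 Cytotoxicity as increased dead-cell protease fluorescence (bis-AAF-R110, 485/520 nm), read 60 min after MultiTox-Fluor reagent. Human lymphoblastoid line exposed 16 h; Hill-fitted AC50, with DMSO as 0% and 15 uM tetraoctylammonium bromide as 100%.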

[14] = MultiTox-Fluor Cytotoxicity Assay - LYMP1-003 - Live Cells (AID 962); settings: LYMP1-003 lymphoblastoid cells, MultiTox-Fluor live-cell protease fluorescence; series mostly up to 92.2 µM;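 note: 0% = DMSO only and full loss = 92 µM tetraoctylammonium bromide; cytotoxic hits lower the live-cell protease signal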
In short: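 Readout: live-cell fluorescence (Ex/Em=405/510) from GF-AFC cleavage after 60 min MultiTox-Fluor reagent at room temperature. Lymphoblastoid LYMP1-003 cells, 16 hr compound treatment, 37 C. Concentration-response fitted to standard Hill equation for AC50.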

[15] = Cell Viability - LYMP1-003 - Assay at 24 hr (AID 963); settings: LYMP1-003 lymphoblastoid cell viability; series mostly up to 92.2 µM;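 note: plate controls were DMSO only for no effect and tetraoctylammonium bromide positive control for full effect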
In short: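 CellTiter-Glo luminescence (intracellular ATP) read after 24 hr, 37 C compound exposure of 2500 LYMP1-003 human lymphoblastoid cells/well in complete medium; qHTS concentration series; AC50 via standard Hill equation.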

[16] = qHTS Assay for Identification of Small Molecule Inducers of Hypoxia Response (AID 2120; active = well fitted curve in the direction sought with a large enough effect in the signal ratio, with a control signal flat, not every such curve was filed as active; the % refers to the signal ratio; note: 0% is about no effect); settings: hypoxia response reporter cells, beta-lactamase ratio readout; series mostly up to 104 µM
In short: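 Read-out: CCF4 FRET emission ratio 460nm/530nm (excitation 405nm), converted to %Activity, with AC50 fitted across a compound titration. ME-180 cells carried an HRE-driven beta-lactamase reporter; compound exposure 17 h, 37 degrees C.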

[17] = molecular target: Peroxisome proliferator-activated receptor alpha (Homo sapiens) (UniProt Q07869); experiment: qHTS assay for small molecule agonists of the peroxisome proliferator-activated receptor alpha (PPARalpha) signaling pathway (AID 651778); settings: PathHunter PPARalpha complementation, chemiluminescence, 6 h; max response: active compounds read high; note: % of control where 0% means no effect
Sequence of Peroxisome proliferator-activated receptor alpha (Homo sapiens) (Q07869 whole entry, looked up): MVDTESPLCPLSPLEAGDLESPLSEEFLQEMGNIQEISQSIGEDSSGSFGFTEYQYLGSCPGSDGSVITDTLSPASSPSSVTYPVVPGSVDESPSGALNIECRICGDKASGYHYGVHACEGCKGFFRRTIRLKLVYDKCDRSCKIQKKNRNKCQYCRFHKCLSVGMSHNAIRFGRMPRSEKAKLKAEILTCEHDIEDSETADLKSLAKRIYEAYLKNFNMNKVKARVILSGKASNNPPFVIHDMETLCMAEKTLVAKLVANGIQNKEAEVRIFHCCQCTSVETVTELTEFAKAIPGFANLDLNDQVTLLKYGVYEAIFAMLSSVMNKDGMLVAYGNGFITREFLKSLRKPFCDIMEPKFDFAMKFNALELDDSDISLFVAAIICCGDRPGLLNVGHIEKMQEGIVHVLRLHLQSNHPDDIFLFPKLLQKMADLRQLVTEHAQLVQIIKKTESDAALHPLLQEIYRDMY
In short: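 Chemiluminescence from complemented enzyme reported PPARalpha activation in cells after 6 hr of compound treatment at 37 C. The detection reagent was incubated for 60 min at room temperature, and compounds were scored as agonists.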

[18] = qHTS assay for small molecule agonists of the antioxidant response element (ARE) signaling pathway measured by Nrf2-dependant transcriptional activity - cell viability counter screen (AID 720653; active = well fitted curve in the direction sought with a large enough effect in the repeat runs; an effect the other way counts as inactive or inconclusive; note: % is set by controls: 0 for no effect and ±100 for the full control effect); settings: ARE-bla HepG2 viability, CellTiter-Glo ATP luminescence, 16 h; max response: active compounds read low
In short: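 Cytotoxicity counter screen: intracellular ATP quantified by CellTiter-Glo luminescence in the same ARE-bla HepG2 plates, after 16 h compound exposure and a 2 h beta-lactamase substrate step.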

[19] = qHTS assay for cell viability of HEK293 cells (AID 743288); settings: ATP luminescence (CellTiter-Glo), 18 h; max response: active compounds read low; note: % is set by controls: 0 for no effect and ±100 for the full control effect; nearly all actives have a fitted effect of over 50% in size
In short: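 After 18 h compound exposure at 37 C, parental HEK293 cells (2,000/well) are lysed with CellTiter-Glo and luminescence is read following 30 min at room temperature.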

[20] = qHTS assay for cell viability of the p53RE-bla HCT-116 cell line (AID 743292); settings: p53RE-bla HCT-116 viability, ATP luminescence, 16 h; series mostly up to 95 µM; note: % is set by controls: 0 for no effect and ±100 for the full control effect; nearly all actives have a fitted effect of over 55% in size
In short: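 Viability of compound-treated p53RE-bla HCT-116 cells is taken from ATP-dependent luciferase luminescence. Treatment lasts 16 h at 37 C after a 5 h settling period; detection follows 30 min at room temperature.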

CC(C)S
inactive: Potency [1] > 92 µM | Potency [2] | Potency [3] | Potency [4] | Potency [5] | outcome [6] | outcome [7] | outcome [8] | Potency [9] | caspase-3 activation [10] 0.604% | outcome [11] | Potency [12] | Potency [13] | Potency [14] | Potency [15] | Potency [16] | max response [17] -0.0008% | max response [18] 14.7% | max response [19] -8.12% | Potency [20]

C/C=C/C=C/C=O
inactive: Potency [1] > 92 µM | Potency [2] | Potency [3] | Potency [4] | Potency [5] | outcome [6] | outcome [7] | outcome [8] | Potency [9] | caspase-3 activation [10] 29% | outcome [11] | Potency [12] | Potency [13] | Potency [14] | Potency [15] | Potency [16] | max response [17] -0.84% | max response [18] -19.3% | max response [19] -1.13% | Potency [20]

CCC(Cl)CC(Cl)C(Cl)C(Cl)C(Cl)C(C)Cl (stereo not given)
inactive: Potency [1] > 92 µM | Potency [2] | Potency [3] | Potency [4] | Potency [5] | outcome [6] | outcome [7] | outcome [8] | Potency [9] | caspase-3 activation [10] 5.41% | outcome [11] | Potency [12] | Potency [13] | Potency [14] | Potency [15] | Potency [16] | max response [17] -3.58% | max response [18] -9.68% | max response [19] 0.239% | Potency [20]

c1ccc(CSCc2ccccc2)cc1
inactive: Potency [1] > 92 µM | Potency [2] | Potency [3] | Potency [4] | Potency [5] | outcome [6] | outcome [7] | outcome [8] | Potency [9] | caspase-3 activation [10] 0.61% | outcome [11] | Potency [12] | Potency [13] | Potency [14] | Potency [15] | Potency [16] | max response [17] -0.51% | max response [18] -4.18% | max response [19] 1.27% | Potency [20]

c1ccncc1
inactive: Potency [1] > 92 µM | Potency [2] | Potency [3] | Potency [4] | Potency [5] | outcome [6] | outcome [7] | outcome [8] | Potency [9] | caspase-3 activation [10] -0.0676% | outcome [11] | Potency [12] | Potency [13] | Potency [14] | Potency [15] | Potency [16] | max response [17] -4.5% | max response [18] -7.78% | max response [19] 1.01% | Potency [20]
